VACV Venus inh: qHTS for Stage-Specific Inhibitors of Vaccinia Orthopoxvirus: Venus Reporter Primary qHTS; Vaccinia virus Venus reporter expression, fluorescence; Potency, µM (top dose mostly 36.5 µM), for the others: at the highest dose activity change, negative = inhibition, hits mostly inhibitors; hit rate 0.46% among 330,000; AID 720580, 2013; calls by dose curve; tested in A549 cells; note: % is set by controls: 0 for no effect and ±100 for the full control effect; nearly all actives have a fitted effect of over 30% in size
HCV inh: qHTS Assay for Inhibitors of Hepatitis C Virus (HCV); Potency, µM (titrated, usually from 41.8 µM), inactives show top-dose activity change, negative = inhibition, most hits filed as inhibitors; AID 651820, 2012; hit rate 3.4% among 340,000; Huh7.5.1 HCVcc-Cre infection, luciferase reporter, 44 h; note: % is set by controls: 0 for no effect and ±100 for the full control effect
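Compounds are dispensed onto cells plated 4 h earlier at 1,000 per well, with HCVcc-Cre virus (about 0.5 moi) added next. Following 44 h of culture, luminescent signal is measured for 15 sec after 15 min with substrate at room temperature.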
Pf growth 96h: Primary qHTS for delayed death inhibitors of the malarial parasite plastid, 96 hour incubation; P. falciparum luciferase reporter growth, 96 h; Potency, µM (series often up to 28.7 µM), for inactives: top-dose activity change, negative = inhibition, actives largely listed as inhibitors; hit rate 6.9% among 320,000; note: % is set by controls: 0 for no effect and ±100 for the full control effect
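Compounds incubated with erythrocytes infected by luciferase-expressing P. falciparum (2% hematocrit, 0.05% parasitemia final) for 96 hours, 37 C in 5% CO2. Growth inhibition scored as decreased luciferase luminescence.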
Pf growth 48h: Primary qHTS for delayed death inhibitors of the malarial parasite plastid, 48 hour incubation | hit rate 5.9% among 310,000 | P. falciparum luciferase growth in erythrocytes, 48 h | AID 504832, 2011 | Potency, µM (doses to about 28.7 µM), inactives show at the top dose activity change, negative = inhibition, most hits filed as inhibitors; note: % is set by controls: 0 for no effect and ±100 for the full control effect
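Cell-based growth assay: transgenic P. falciparum expressing firefly luciferase, cultured in red cells within RPMI 1640 containing 0.5% w/v Albumax, 24 mM bicarbonate and gentamycin. A drop in luciferase activity indicates inhibition.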
NS1 inh: qHTS Assay for Inhibitors of Influenza NS1 Protein Function; hit rate 0.4% among 270,000; Potency, µM (highest dose often 46.1 µM), for inactives: at the top dose activity, positive = more growth; AID 2326, 2010; calls by dose curve; note: actives are rising curves; nearly all actives have a fitted effect of over 50% in size
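Growth recovery, yeast-based: influenza A NS1 expressed in S. cerevisiae causes slow growth, and suppressors are detected by OD600. The parent strain without NS1 is used as positive control.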
VACV mCherry inh: qHTS for Stage-Specific Inhibitors of Vaccinia Orthopoxvirus: mCherry Reporter Primary qHTS | Vaccinia virus mCherry reporter infection, fluorescence | Potency, µM (highest dose often 36.5 µM), without a hit: at the highest dose activity change, negative = inhibition, hits mostly inhibitors | hit rate 0.63% among 310,000; calls by dose curve; tested in A549 cells; note: % is set by controls: 0 for no effect and ±100 for the full control effect; nearly all actives have a fitted effect of over 35% in size
Active calls of the source: *; i = inactive; ? = inconclusive; nt = no result shown; [ ] = remark or other dose. An excerpt weighted towards active compounds, which were near 11% of everything screened. Unless noted, calls come from the whole dose curve; as a rule, active = well fitted inhibition curve with a large enough effect; inconclusive = small, poorly fitted or top-dose-only effect, or another doubt; inactive = no such curve, though single readings can be large or run the other way. Potency is the fitted concentration of half-maximal effect.

SMILES	VACV Venus inh	HCV inh	Pf growth 96h	Pf growth 48h	NS1 inh	VACV mCherry inh
CC(C)C[C@H]1CN=C(Nc2ccccc2)N1CC1CCCCCC1	-21.3%	?	10.4µM*	?	nt	-4.5%
Cc1cccc(CCN2C(Nc3ccccc3)=NC[C@@H]2CC(C)C)c1	-27.6%	2.82µM*	?	10.4µM*	nt	-14.9%
CCOc1ccc(NC(=S)N(Cc2ccc(N(C)C)cc2)Cc2ccco2)cc1	-14.6%	-12.4%	-0.5%	?	-29.6%	-22.7%
CCc1noc(C)c1C(=O)N1CCCSC1=Nc1ccccc1C(C)C	-14.6%	2.5%	6.57µM*	14.7µM*	nt	-10.0%
c1ccc(-n2nnnc2Sc2ncnc3sc4c(c23)CCCC4)cc1	-5.9%	3.8%	1.65µM*	?	2.6%	-12.7%
O=C(Nc1cccc(NC(=O)C2CCCO2)c1)C1CCCO1 (stereo not drawn)	nt	19.9%	1.5%	41.8%	2.1%	nt
Cc1cccc(C(=O)N[C@H](C(=O)Nc2cc(S(=O)(=O)N3CCCCC3)ccc2C)C(C)C)c1	-20.5%	-7.8%	?	?	0.9%	-17.1%
Cc1ccc(-n2sc3ccccc3c2=O)cc1S(=O)(=O)N1CCCCC1	-14.7%	?	4.15µM*	2.62µM*	-27.0%	?
C[C@H](NC(=O)c1ccccc1)C(=O)N1CCN(Cc2ccc3c(c2)OCO3)CC1	nt	6.0%	nt	nt	nt	nt
CCOc1ccc(-n2c(Cc3cc(=O)[nH]c(=O)[nH]3)nnc2SCc2cccnc2)cc1	nt	nt	13.1µM*	nt	2.4%	nt
Cc1ccc(-n2c(SCC(=O)Nc3ccc4c5c(cccc35)CC4)nc(O)cc2=O)cc1	nt	-21.3%	2.62µM*	2.94µM*	?	nt
CCOC(=O)c1ccc(N2CCCCC2)c(NS(=O)(=O)c2ccc(C)cc2)c1	-4.6%[7.34 µM]	?	1.04µM*	2.33µM*	14.1%	?
CCOc1ccc(CN(C)CC(=O)Nc2cc(OC)c([N+](=O)[O-])cc2C)cc1	0.4%	-23.3%	?	-4.5%	3.0%	-9.3%
Cc1ccc(S(=O)(=O)NCCSCc2ccccc2)cc1	-26.9%	6.6%	55.5%	?	12.1%	nt
O=C(CNCCO)Nc1ccc(F)c(Cl)c1	-4.6%	7.9%	12.8%	89.0%	nt	-12.4%
Cc1ccc(S(=O)(=O)N2CCN(C(=O)c3ccc(N4CCCC4)c([N+](=O)[O-])c3)CC2)cc1	-23.5%	-24.0%	8.28µM*	?	19.2%	-28.4%
O=[N+]([O-])c1cc(Cl)c(O)c(-[n+]2c(-c3ccccc3)cc(-c3ccccc3)cc2-c2ccccc2)c1	nt	?	?	?	29.8%	nt
CC(C)CC(NC(=O)C(CO)NC(=O)C1CCC(=O)N1)C(N)=O (stereo not drawn)	8.4%	23.6%	10.4µM*	0.8%	nt	i
COc1cc2c(C(=O)N3CCN(C)CC3)c(C)oc2cc1Br	nt	?	nt	-17.7%	-7.9%	nt
S=C(NCCC(c1ccccc1)c1ccccc1)Nc1ccc(Cl)cc1	-25.7%	?	42.0%	0.1%	-59.3%	?
CC1=CS/C(=C(/C#N)C(=O)NCc2ccco2)N1c1ccccc1	-6.3%	4.5%	-17.4%	nt	5.5%	20.9%
O=C(c1ccc(C(F)(F)F)cc1)N1CCN(S(=O)(=O)c2ccc3c(c2)OCCCO3)CC1	-28.1%	nt	-26.2%	19.1%	0.4%	-5.0%
COc1ccc(-n2c(SCC(=O)NCc3ccc(C)cc3)nc3n[nH]c(C)c3c2=N)cc1	-13.9%	nt	nt	nt	nt	-3.8%
CNC(=O)/C(C#N)=C/c1c(N(Cc2ccccc2)Cc2ccccc2)nc2c(C)cccn2c1=O	?	12.6µM*	2.94µM*	13.1µM*	?	-13.1%
NC(=O)C1CCCN(CCc2ccccc2)C1 (stereo not drawn)	-2.8%	7.1%	?	-19.1%	-2.7%	i
SMILES	VACV Venus inh	HCV inh	Pf growth 96h	Pf growth 48h	NS1 inh	VACV mCherry inh
CC(C)OCCCNC(=O)COc1ccc2oc3c(c2c1)CCCC3	-2.0%	-13.2%	4.15µM*	-18.8%	-36.4%	1.9%
COc1cc(OC)c2c(-c3cccc(-c4ccc(F)c(Cl)c4)c3)cc(=O)oc2c1	-23.9%	?	nt	nt	nt	-14.8%
CN1N=C2c3ccccc3CCC2C1c1ccc(F)cc1 (stereo not drawn)	-8.4%	16.6%	1.65µM*	1.31µM*	-4.6%	-12.9%
O=C(c1ccccc1)c1ccccc1	3.1%	-3.4%	5.6%	8.3%	nt	7.0%
Cn1c(C(=O)N2CCN(Cc3ccc4c(c3)OCO4)CC2)cc2c(=O)n(C)c3ccccc3c21	-25.3%	-24.5%	1.85µM*	nt	-40.3%	?
O=C(OCc1ccccc1)c1cccc(-c2nnc(-c3ccccc3)o2)c1	nt	-1.3%	244.8%	69.5%	?	nt
COc1cccc(NC(=O)Nc2cc(C(=O)O)ccc2N2CC3CC(C2)c2cccc(=O)n2C3)c1 (stereo not drawn)	nt	14.3%	1.47µM*	-7.5%	17.3%	nt
COc1ccccc1CCNC(=O)C(=O)NCC(c1cccs1)S(=O)(=O)c1cccs1 (stereo not drawn)	-17.3%	nt	nt	nt	nt	-22.9%
O=C(c1ccc2c(c1)N(Cc1ccccc1)C(=O)CS2)N1CCOCC1	nt	5.3%	13.1µM*	-2.1%	-16.8%	nt
CCn1c(COc2ccc3c(c2)CCCC3)nnc1SCC(=O)Nc1ccc(C(=O)OC)cc1	-10.0%	9.9%	9.28µM*	-18.8%	-1.9%	-8.8%
C[C@]12CC[C@H](O)C[C@@H]1CC[C@H]1[C@H]3CCC(=O)[C@@]3(C)CC[C@@H]12	-7.2%	nt	nt	nt	nt	i
O=C1OCCC1Sc1nc2ccccc2n1-c1ccccc1 (stereo not drawn)	-22.3%	6.3%	11.7µM*	nt	-6.4%	nt
CC(=O)N1CCN(c2ccc(S(=O)(=O)N3CCCCC3)cc2[N+](=O)[O-])CC1	-22.5%	-6.3%	nt	nt	nt	-10.6%
CCc1cc2c3c(c1)C1(C(=O)N3C(C)(C)CC2C)C(C#N)=C(N)N2C(=C1C#N)Nc1ccccc12 (stereo not drawn)	-29.8%	?	-9.8%	9.28µM*	23.4%	?
FC(F)(F)c1nc(N2CCCC2)ncc1-c1nnnn1-c1ccccc1	nt	11.2µM*	33.3%	0.9%	-43.6%	nt
CC1CCN(CCCNC(=O)c2cc3c(s2)-c2ccccc2OC3)CC1	nt	?	45.6%	-29.9%	-5.4%	nt
O=C(Nc1cccc(F)c1)c1c(F)c(F)c(F)c(F)c1F	?	?	nt	13.1µM*	-43.0%	?
CCN(CC)C(=O)Cn1cnc2sc(C(=O)N3CCN(c4ccc(F)cc4)CC3)c(C)c2c1=O	-26.9%	-0.9%	9.6%	?	nt	-4.5%
c1ccc(Cc2cc[n+](Cc3ccccn3)cc2)cc1	-8.5%	14.0%	1.04µM*	4.15µM*	-5.4%	-0.6%
Cc1cc(C)c2nc(N(Cc3cccnc3)C(=O)c3ccc(S(=O)(=O)N(C)C)cc3)sc2c1	-17.4%	nt	nt	nt	nt	-20.9%

Screening data: PubChem BioAssay, National Center for Advancing Translational Sciences (NCATS)
